# Experimental data reported in ChEMBL document CHEMBL3988442, “University of Dundee, Small-Polar-MMV Screening Library” (2021).
# Hit rate of the full screen: of about 38,000 compounds, about 1,200 (3.2%) showed an effect of 50% or more. The median lay at about -58%. For the sample, strong results were picked, then their nearest neighbours and some compounds at random.
# Tested on: Plasmodium falciparum
# Experiment: Calibr Malaria Delayed Death Assay SOP
# Assay type: functional, organism-based
# Design: scale not given: in the data most compounds retested in dose-response had high values
# Settings: concentration 4.99e-06 (unit not given; other assays of the set use mol/L)
row,Structure (SMILES),Percent Effect [%]
1,CN(C)CCC(Nc1nc(N)nc2c1CCNCC2)c1ccccc1 (stereo unspecified),-67.64
2,COCC(=O)N1C[C@H](N(C)Cc2cncnc2)[C@H]2OCCC[C@H]21,-24
3,COc1cc(OC)nc(N2CCCC(c3nccn3CCN(C)C)C2)n1 (stereo unspecified),-26.11
4,O=C(NCc1ccco1)[C@@H]1CC[C@@H]2[C@@H](CCN2Cc2ccc(F)cc2)O1.O=C(O)C(F)(F)F,66.38
5,c1ccc(-c2cc(CN3C[C@@H]4CC[C@H](C3)N(CC3CC3)C4)on2)cc1,16.35
6,O=C(Cc1noc(C(=O)NCC2CC2)n1)Nc1cccc(C(F)(F)F)c1,7.243
7,CC(C)NC(=O)CC1COC2(CCN(Cc3cccs3)CC2)C1.O=C(O)C(F)(F)F (stereo unspecified),-6.903
8,Cc1cc(N(Cc2cccs2)C2CC2)n2nc(C(F)(F)F)nc2n1,65.64
9,CCOCCN1CCN(CC(O)c2ccc(C)c(C)c2)CC1 (stereo unspecified),-16.95
10,Cn1ncc2c(N[C@@H]3C[C@@H]4CC[C@H]3C4)nc(-c3ccncc3)nc21,-96.32
11,Cc1ccc(CNCc2nccn2C)c(OC(C)(C)C)c1,8.3
12,Cc1ccc2c(c1)CCC21CCN(C(=O)CN(C)C)CC1.O=C(O)C(F)(F)F,50.73
13,Cc1nc(C(=O)N2CC[C@@]3(C[C@H](NS(C)(=O)=O)CCO3)C2)cs1,-13.09
14,COc1ccc2c(ccn2CCC(=O)N[C@H](C(=O)O)C(C)C)c1,-46.34
15,Cc1cc(C)cc(OCCN(C)C(=O)NC(C)c2nncn2C)c1 (stereo unspecified),-106.2
16,CC(C)Cn1ncc(C(=O)NS(=O)(=O)C2CCCC2)c1C1CC1,-142.6
17,O=C(Nc1nnc[nH]1)C(c1cccc(F)c1)N1CCOCC1 (stereo unspecified),-17.23
18,Cc1nnc2ccc(OCCNS(=O)(=O)c3cccs3)nn12,-74.14
19,Cc1ccc(N(C)CC(O)COCc2ccccc2)c(C)c1 (stereo unspecified),-54.55
20,Cc1ccccc1CNCC(O)c1ccc(OC(C)C)cc1 (stereo unspecified),92.11
21,CC(NC(=O)NCCCN1CCCC1=O)c1ccc(Cl)s1 (stereo unspecified),-33.34
22,COc1cccc(CN2CCC3(CC2)CCN(c2ncc(F)cn2)C3)c1.O=C(O)C(F)(F)F,-115
23,COc1ccccc1N1CCC(CNCc2cccc(O)c2)C1 (stereo unspecified),55.7
24,COc1cccc(-c2n[nH]cc2CNC2CCCN(C)C2)c1 (stereo unspecified),-88.31
25,Fc1cccc(CN2CCN(Cc3cscn3)CC2)c1,-54.95
26,CCOCC(O)CN1CCN(C(=O)Cc2ccccc2Cl)CC1 (stereo unspecified),-127.6
